Test results from PubChem BioAssay (Tox21).
Results filed as inconclusive are left out. Activity calls are given as the source filed them. Unless noted, calls come from the whole dose curve; as a rule, active = well fitted curve in the direction sought with a large enough effect in the repeat runs; inconclusive = weak or mixed curves; inactive = no such curve, though single readings can be large; an effect the other way counts as inactive or inconclusive.

Tests used:
[1] = qHTS assay to identify small molecule antagonists of the sonic hedgehog signaling (Shh) pathway (AID 1259369; calls by dose curve; note: nearly all actives have a fitted effect of over 45% in size)
How it was run: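 NIH/3T3-derived 3T3Gli1-Luc cells with stably integrated Gli1-Luc reporter were preincubated 4hr at 37 C, then given compounds in DMSO plus Shh conditioned medium and incubated 24hr. Firefly luciferase luminescence read after 30min reagent at room temperature.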

[2] = qHTS assay to identify small molecule agonists of the androgen receptor (AR) signaling pathway in the presence of an antagonist - cell viability counter screen (AID 1259379); note: nearly all actives have a fitted effect of over 25% in size; note: potency is the fitted concentration of half-maximal effect; for activity change, negative = cytotoxicity: series mostly up to about 92 µM
How it was run: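 MDA-kb2 human breast carcinoma cells (stable MMTV-luciferase, AR/GR responsive) were seeded 3,000 cells/well, pre-incubated 5 hr at 37C without CO2, then given 3.0uM nilutamide and compounds at 15 concentrations for 16 hr. Viability was read by CellTiter-Fluor fluorescence.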

[3] = qHTS assay to identify small molecule agonists of the estrogen receptor beta (ER-beta) signaling pathway - cell viability counter screen (AID 1259380); note: nearly all actives have a fitted effect of over 30% in size
How it was run: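 ER-beta-UAS-bla HEK293T cells in medium with 2% charcoal-stripped FBS were preincubated 6 hr at 37C, dosed with compound in DMSO for 16 hr, then after the bla read, CellTiter-Glo was added for 30 min at room temperature; luminescence recorded.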

[4] = qHTS assay to identify small molecule antagonists of the estrogen receptor beta (ER-beta) signaling pathway - cell viability counter screen (AID 1259382);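 note: HEK293T cells carrying ER-beta-UAS-bla reporter stimulated with estradiol; series mostly up to about 92 µM; nearly all actives have a fitted effect of over 55% in size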
How it was run: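 ER-beta-UAS-bla HEK293T cells (2,000/well, 2% charcoal-stripped FBS) were pre-incubated 6 hr at 37C, then given compound plus 1nM final 17-beta-estradiol for 16 hr. Viability was read in the same wells by CellTiter-Glo luminescence after 30 min at room temperature.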

[5] = molecular target: Estrogen receptor (Homo sapiens) (UniProt P03372); assay: qHTS assay to identify small molecule agonists of the estrogen receptor alpha (ER-alpha) signaling pathway in the presence of an antagonist (AID 1259383; calls by dose curve; note: top concentration of the series differs between compounds; nearly all actives have a fitted effect of over 15% in size)
How it was run: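 VM7Luc4E2 cells (endogenous full-length ER-alpha, 4×ERE-luciferase) were precultured 5 days in phenol red-free medium with 10% charcoal-stripped FBS, given 10.0nM ICI-182,780 (final), then treated with compounds at 15 concentrations for 22hr at 37C; luminescence read with ONE-Glo.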

[6] = qHTS assay to identify small molecule agonists of the estrogen receptor alpha (ER-alpha) signaling pathway in the presence of an antagonist - cell viability counter screen (AID 1259386);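 note: cells exposed to compounds for 22 h at 37 °C before the viability read; nearly all actives have a fitted effect of over 30% in size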; note: potency is the fitted concentration of half-maximal effect; for activity change, negative = cytotoxicity: series mostly up to about 92 µM
How it was run: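 VM7Luc4E2 cells (endogenous full-length ER-alpha, 4×ERE-luciferase) were held 5 days in phenol red-free medium with 10% charcoal-stripped FBS, plated, then given 10.0nM ICI-182,780 and compounds at 15 concentrations for 22hr at 37C; viability read by CellTiter-Fluor fluorescence.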

[7] = molecular target: Progesterone receptor (Homo sapiens) (UniProt P06401); assay: qHTS assay to identify small molecule agonists of the progesterone receptor (PR) signaling pathway (AID 1346784; calls by dose curve; note: nearly all actives have a fitted effect of over 30% in size)
How it was run: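 Using charcoal-stripped serum (2%) to limit endogenous steroids, PR-UAS-bla HEK 293T cells received compounds for 16 hr at 37C after 6 hr plating; beta-lactamase FRET fluorescence was recorded following 2 hr substrate loading at room temperature.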

[8] = molecular target: Progesterone receptor (Homo sapiens) (UniProt P06401); assay: qHTS assay to identify small molecule antagonists of the progesterone receptor (PR) signaling pathway (AID 1346795; active = well fitted inhibition curve with a large enough effect in the signal ratio in the repeat runs, not every such curve was filed as active; the % refers to the signal ratio)
How it was run: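 Inhibition of R5020-induced (1 nM final) beta-lactamase reporter signal in PR-UAS-bla HEK293T cells was scored by FRET fluorescence after overnight (16 hr) compound treatment.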

[9] = qHTS assay to identify small molecule agonists of the progesterone receptor (PR) signaling pathway - cell viability counter screen (AID 1346799; calls by dose curve; note: nearly all actives have a fitted effect of over 45% in size)
How it was run: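 Cytotoxicity in PR-bla HEK293T cells: 16 h compound, 37C; CellTiter-Glo added post-FRET read; luminescence after 30 min RT.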

[10] = qHTS assay to identify small molecule antagonists of the TGF-beta/Smad signaling pathway - cell viability counter screen (AID 1346824); note: nearly all actives have a fitted effect of over 50% in size
How it was run: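 SBE-bla HEK 293T cells, incubated overnight, then compound plus 0.25 ng/mL TGF-beta1 (stock added) for 5 hr at 37 C. Viability was read in the same wells by CellTiter-Glo luminescence after 30 min at room temperature.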

[11] = qHTS assay to identify small molecule agonists of the TGF-beta/Smad signaling pathway - cell viability counter screen (AID 1346829); note: top concentration of the series differs between compounds; nearly all actives have a fitted effect of over 45% in size
How it was run: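 Tox21 qHTS format: SBE-bla HEK 293T cells treated with DMSO-dissolved compounds for 5 hr; CellTiter-Glo luminescence after 30 min at room temperature.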

[12] = qHTS assay to identify small molecule agonists of the TGF-beta/Smad signaling pathway (AID 1346859; active = well fitted activation curve with a large enough effect in the signal ratio in the repeat runs, not every such curve was filed as active; the % refers to the signal ratio; note: series mostly up to about 77 µM)
How it was run: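 Stable Smad binding element-beta-lactamase HEK 293T cells; 5 hr compound exposure at 37 C under 5% CO2; 2 hr room-temperature substrate step; fluorescence excited at 405 nm, collected at 460 nm and 530 nm.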

[13] = qHTS assay to identify small molecule agonists or antagonists of the thyroid stimulating hormone receptor (TSHR) signaling pathway - wild type cell line counter screen (AID 1259384; calls by dose curve)
How it was run: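 Wild-type Hek293 cells, 800/well, 18 h at 37C, then compound with Ro20-1724 for 30 min RT. cAMP by HTRF (cAMP-d2/anti-cAMP cryptate), 1 h RT, fluorescence read. 15 concentrations, triplicates.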

[14] = molecular target: Thyrotropin-releasing hormone receptor (Homo sapiens) (UniProt P34981); assay: qHTS assay to identify small molecule antagonists of the thyrotropin-releasing hormone receptor (TRHR) signaling pathway (AID 1346877; active = well fitted inhibition curve with a large enough effect in the repeat runs, not every such curve was filed as active; note: series mostly up to about 51 µM)
How it was run: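 TRHR-expressing HEK293 cells were seeded, cultured 18 h at 37 °C, then loaded with calcium dye for 2 h. Compounds were pre-incubated 5 min at room temperature before 1 nM TRH (final) was added, and kinetic fluorescence was recorded for 3 min.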

[15] = molecular target: Thyrotropin-releasing hormone receptor (Homo sapiens) (UniProt P34981); assay: qHTS assay to identify small molecule agonists of the thyrotropin-releasing hormone receptor (TRHR) signaling pathway (AID 1346891; calls by dose curve; note: series mostly up to about 58 µM)
How it was run: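 In 1536-format, 1500 TRHR-Hek293 cells per well grew 18 h, took up calcium dye for 2 h at 37 °C, received compound, and were read kinetically; 15-point titrations, triplicates.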

[16] = molecular target: Thyrotropin receptor (Homo sapiens) (UniProt P16473); assay: qHTS assay to identify small molecule antagonists of the thyroid stimulating hormone receptor (TSHR) signaling pathway (AID 1259385; calls by dose curve; note: nearly all actives have a fitted effect of over 20% in size)
How it was run: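 TSHR-HEK293 cells (800/well) plated 18 h, then compounds with Ro20-1724 and TSH at 1.5 ng/mL final, 30 min at room temperature. cAMP quantified by HTRF (cAMP-d2/anti-cAMP-cryptate, 1 h); 15 concentrations in triplicate.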

[17] = molecular target: Androgen receptor (Homo sapiens) (UniProt P10275); assay: qHTS assay to identify small molecule agonists of the androgen receptor (AR) signaling pathway in the presence of an antagonist (AID 1259381; calls by dose curve; note: nearly all actives have a fitted effect of over 15% in size)
How it was run: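 MDA-kb2 human breast carcinoma cells carrying an MMTV-luciferase reporter (AR- and GR-responsive) were treated with compounds at 15 concentrations plus 3.0uM final nilutamide for 16hr at 37C without CO2; luminescence was read after ONE-Glo addition.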

[18] = qHTS assay to identify small molecule antagonists of the progesterone receptor (PR) signaling pathway - cell viability counter screen (AID 1346798); note: series mostly up to about 92 µM; nearly all actives have a fitted effect of over 50% in size
How it was run: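 ATP content as viability readout: CellTiter-Glo luminescence, 30 min room temperature, in PR-UAS-bla HEK293T cells after 16 hr compound/R5020 treatment at 37C and 5% CO2.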
% is set by controls: 0 for no effect and ±100 for the full control effect.

Estrogen receptor (Homo sapiens), sequence (P03372 whole entry, looked up): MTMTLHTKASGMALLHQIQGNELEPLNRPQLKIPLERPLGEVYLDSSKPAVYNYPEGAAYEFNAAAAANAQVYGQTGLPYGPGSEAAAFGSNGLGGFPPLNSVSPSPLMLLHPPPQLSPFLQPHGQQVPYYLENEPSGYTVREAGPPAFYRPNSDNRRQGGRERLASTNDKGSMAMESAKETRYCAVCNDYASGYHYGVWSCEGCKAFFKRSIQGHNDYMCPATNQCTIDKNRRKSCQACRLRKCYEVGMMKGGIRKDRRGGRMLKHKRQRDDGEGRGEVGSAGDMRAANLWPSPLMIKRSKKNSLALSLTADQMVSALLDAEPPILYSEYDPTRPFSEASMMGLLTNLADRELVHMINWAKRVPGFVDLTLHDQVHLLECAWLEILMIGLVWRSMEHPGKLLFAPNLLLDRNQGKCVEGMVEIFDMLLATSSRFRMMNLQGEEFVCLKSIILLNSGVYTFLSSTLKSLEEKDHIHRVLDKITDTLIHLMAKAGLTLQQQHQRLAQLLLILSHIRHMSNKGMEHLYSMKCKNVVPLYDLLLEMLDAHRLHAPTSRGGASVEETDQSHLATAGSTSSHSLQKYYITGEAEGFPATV
Thyrotropin-releasing hormone receptor (Homo sapiens), sequence (P34981 whole entry, looked up): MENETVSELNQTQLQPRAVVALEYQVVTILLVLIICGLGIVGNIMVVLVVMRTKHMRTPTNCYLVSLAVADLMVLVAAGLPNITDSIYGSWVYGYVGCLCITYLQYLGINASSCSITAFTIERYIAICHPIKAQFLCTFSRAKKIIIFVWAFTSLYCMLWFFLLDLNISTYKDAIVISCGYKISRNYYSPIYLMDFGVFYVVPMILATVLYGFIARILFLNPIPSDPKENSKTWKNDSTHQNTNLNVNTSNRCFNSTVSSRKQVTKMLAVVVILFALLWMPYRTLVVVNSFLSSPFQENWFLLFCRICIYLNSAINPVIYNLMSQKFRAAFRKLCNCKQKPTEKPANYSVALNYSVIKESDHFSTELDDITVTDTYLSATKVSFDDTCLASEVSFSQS
Thyrotropin receptor (Homo sapiens), sequence (P16473 whole entry, looked up): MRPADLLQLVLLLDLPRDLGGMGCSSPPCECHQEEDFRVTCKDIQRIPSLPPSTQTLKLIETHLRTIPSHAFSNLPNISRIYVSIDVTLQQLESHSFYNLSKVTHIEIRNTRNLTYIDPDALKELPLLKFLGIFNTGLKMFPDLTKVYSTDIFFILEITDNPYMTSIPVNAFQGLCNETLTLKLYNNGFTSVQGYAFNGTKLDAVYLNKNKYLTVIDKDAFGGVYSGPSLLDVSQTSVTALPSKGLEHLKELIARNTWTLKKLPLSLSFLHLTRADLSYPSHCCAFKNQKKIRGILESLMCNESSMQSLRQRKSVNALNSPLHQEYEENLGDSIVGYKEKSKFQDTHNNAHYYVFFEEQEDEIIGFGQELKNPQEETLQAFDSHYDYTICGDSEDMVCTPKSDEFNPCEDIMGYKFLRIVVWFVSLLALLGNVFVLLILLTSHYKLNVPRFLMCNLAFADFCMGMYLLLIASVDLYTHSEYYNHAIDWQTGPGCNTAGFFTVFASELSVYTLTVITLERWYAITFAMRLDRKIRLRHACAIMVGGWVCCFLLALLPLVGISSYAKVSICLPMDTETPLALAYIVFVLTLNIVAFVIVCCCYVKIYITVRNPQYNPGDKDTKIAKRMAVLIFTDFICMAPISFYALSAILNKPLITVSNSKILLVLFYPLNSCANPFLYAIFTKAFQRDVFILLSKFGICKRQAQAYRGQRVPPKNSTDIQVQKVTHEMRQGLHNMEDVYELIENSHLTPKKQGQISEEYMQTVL
Progesterone receptor (Homo sapiens), sequence (P06401 whole entry, looked up): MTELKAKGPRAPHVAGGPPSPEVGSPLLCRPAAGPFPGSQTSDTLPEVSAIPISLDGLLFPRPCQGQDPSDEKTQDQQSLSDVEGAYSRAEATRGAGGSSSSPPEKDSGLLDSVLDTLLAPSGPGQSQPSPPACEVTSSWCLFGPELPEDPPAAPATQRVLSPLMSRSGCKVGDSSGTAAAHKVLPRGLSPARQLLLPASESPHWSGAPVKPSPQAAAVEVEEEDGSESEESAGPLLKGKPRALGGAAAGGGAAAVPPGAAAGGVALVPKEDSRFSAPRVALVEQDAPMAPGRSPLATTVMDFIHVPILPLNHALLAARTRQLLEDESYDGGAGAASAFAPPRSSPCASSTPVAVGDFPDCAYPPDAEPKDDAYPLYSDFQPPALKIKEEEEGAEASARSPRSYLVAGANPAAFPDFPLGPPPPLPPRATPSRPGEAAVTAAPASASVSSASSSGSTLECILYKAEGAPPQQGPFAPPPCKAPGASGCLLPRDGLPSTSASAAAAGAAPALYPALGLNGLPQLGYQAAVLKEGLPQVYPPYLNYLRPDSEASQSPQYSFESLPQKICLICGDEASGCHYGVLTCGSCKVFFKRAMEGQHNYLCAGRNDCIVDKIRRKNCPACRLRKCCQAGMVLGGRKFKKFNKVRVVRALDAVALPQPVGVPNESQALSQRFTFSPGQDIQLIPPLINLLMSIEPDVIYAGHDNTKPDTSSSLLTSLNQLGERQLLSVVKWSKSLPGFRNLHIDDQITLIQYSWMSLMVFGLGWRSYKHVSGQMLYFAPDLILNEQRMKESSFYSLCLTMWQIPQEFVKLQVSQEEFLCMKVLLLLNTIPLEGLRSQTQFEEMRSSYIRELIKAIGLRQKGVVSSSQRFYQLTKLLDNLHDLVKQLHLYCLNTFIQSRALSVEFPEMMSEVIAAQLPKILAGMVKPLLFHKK
Androgen receptor (Homo sapiens), sequence (P10275 whole entry, looked up): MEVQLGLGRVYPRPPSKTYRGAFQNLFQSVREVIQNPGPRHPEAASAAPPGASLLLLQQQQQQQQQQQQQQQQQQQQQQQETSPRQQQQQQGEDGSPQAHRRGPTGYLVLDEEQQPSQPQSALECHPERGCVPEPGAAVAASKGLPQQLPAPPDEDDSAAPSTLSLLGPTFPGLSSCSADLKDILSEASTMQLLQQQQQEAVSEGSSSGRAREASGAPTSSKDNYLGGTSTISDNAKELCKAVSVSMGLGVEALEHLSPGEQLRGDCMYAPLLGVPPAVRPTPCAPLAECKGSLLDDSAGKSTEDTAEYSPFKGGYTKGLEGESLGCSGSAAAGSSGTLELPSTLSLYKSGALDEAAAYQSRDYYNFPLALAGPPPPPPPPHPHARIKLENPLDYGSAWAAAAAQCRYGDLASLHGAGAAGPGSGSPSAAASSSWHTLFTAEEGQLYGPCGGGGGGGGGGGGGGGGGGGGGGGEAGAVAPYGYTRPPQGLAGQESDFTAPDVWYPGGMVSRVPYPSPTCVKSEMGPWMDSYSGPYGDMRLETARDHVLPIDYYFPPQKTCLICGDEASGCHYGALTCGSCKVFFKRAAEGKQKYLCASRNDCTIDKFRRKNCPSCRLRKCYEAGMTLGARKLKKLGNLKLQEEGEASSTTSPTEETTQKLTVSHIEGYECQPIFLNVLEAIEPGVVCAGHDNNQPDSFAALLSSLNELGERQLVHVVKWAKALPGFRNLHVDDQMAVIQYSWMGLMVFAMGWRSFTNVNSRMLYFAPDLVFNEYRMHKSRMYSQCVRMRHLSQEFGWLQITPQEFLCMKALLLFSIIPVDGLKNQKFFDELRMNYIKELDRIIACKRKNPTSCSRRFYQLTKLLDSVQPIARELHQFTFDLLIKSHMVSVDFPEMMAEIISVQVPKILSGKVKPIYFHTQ

CC(C)(C)C1CCCCC1O (configuration not stated)
inactive: Potency [1] | Potency [2] | Potency [3] | Potency [4] | Potency [5] | Potency [6] | outcome [7] | Potency [8] | Potency [9] | Potency [10] | Potency [11] | outcome [12]

COCCCCCCCCOCCC[Si](C)(O[Si](C)(C)C)O[Si](C)(C)C
active: Potency [2] 17.2 µM | Potency [6] 24.3 µM
inactive: Potency [1] | Potency [4] | Potency [5] | Potency [13] | outcome [7] | Potency [8] | Potency [10] | Potency [11] | outcome [12] | outcome [14] | Potency [15]

N#Cc1c(F)cccc1F
inactive: Potency [1] | Potency [2] | Potency [3] | Potency [4] | Potency [13] | Potency [16] | Potency [6] | outcome [7] | Potency [9] | Potency [10] | Potency [11] | outcome [14] | Potency [15]

Cc1cc(NC(=O)C(=O)O)cc(C)c1Oc1ccc(O)c2c1CCC2
inactive: Potency [1] | Potency [2] | Potency [17] | Potency [4] | Potency [5] | Potency [6] | outcome [7] | Potency [18] | Potency [9] | Potency [10] | Potency [11] | outcome [12] | outcome [14] | Potency [15]

CC(=O)Nc1ccc(/C=N/NC(N)=S)cc1
inactive: Potency [1] | Potency [2] | Potency [3] | Potency [4] | Potency [6] | outcome [7] | Potency [8] | Potency [18] | Potency [9] | Potency [10] | Potency [11] | outcome [12]

CN1CCC[C@@H]1c1cccnc1
inactive: Potency [1] | Potency [2] | Potency [3] | Potency [4] | outcome [7] | Potency [18] | Potency [9] | Potency [10] | Potency [11] | outcome [14] | Potency [15]

CC(C(=O)O)c1ccc(C(=O)c2ccccc2)s1 (configuration not stated)
inactive: Potency [1] | Potency [2] | Potency [3] | Potency [4] | Potency [6] | outcome [7] | Potency [18] | Potency [9] | Potency [10] | Potency [11] | outcome [14] | Potency [15]

CCN(CCO)CCCC(C)Nc1ccnc2cc(Cl)ccc12 (configuration not stated)
inactive: activity change, negative = inhibition [1] 5.56% [at 8.39 µM] | activity change, negative = cytotoxicity [2] -1.54% [at 8.39 µM] | activity change, negative = cytotoxicity [3] 3.81% [at 8.39 µM] | activity change, negative = cytotoxicity [4] -2.09% [at 8.39 µM] | cAMP activity change [13] -5.44% [at 8.39 µM, stronger effect = higher value] | activity change, negative = inhibition [16] -2.73% [at 8.39 µM] | activation [7] -0.495% [at 8.39 µM] | activity change, negative = cytotoxicity [18] -13% [at 8.39 µM] | activity change, negative = cytotoxicity [9] -10.8% [at 8.39 µM] | viability change, negative = cytotoxic [10] -17% [at 6.97 µM] | activity change, negative = cytotoxicity [11] 2.66% [at 6.97 µM] | activation [12] -1.21% [at 6.97 µM] | activity, negative = inhibition [14] 0.0536% [at 4.65 µM] | activation [15] 0.0624% [at 5.23 µM]

CC(=O)c1ccc2c(c1)[C@H](NC(=O)c1ccc(F)cc1)[C@@H](O)C(C)(C)O2
inactive: Potency [1] | Potency [2] | Potency [4] | Potency [16] | Potency [6] | outcome [7] | Potency [8] | Potency [10] | Potency [11] | outcome [14] | Potency [15]
